Values without a mark were called inactive.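 How the source made its calls: active = AUC reduced over 20% with Padj below 0.05 in at least 2 of 3 replicates; inactive = otherwise.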
System: Roseburia intestinalis
Test: growth AUC relative to DMSO control (median of replicates) (fraction); higher = more growth (less inhibition), active = hit call of the paper
Conditions: 20 µM; 24 h
Outline: (§1)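 Area under the growth curve was normalised to the plate median of solvent-only wells, except on the industrial chemical plate, where row and column medians were used. Curves came from gut bacterial monocultures grown anaerobically at 37 °C in mGAM with 20 µM compound (1% DMSO), starting at OD600 0.05 and read at OD600 every hour for 24 h. The minimum OD of each curve was set to 0, and values are medians of three biological replicates grown on separate days.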

SMILES | growth AUC
c1ccc(Nc2ccccc2)cc1 | 1.01
c1cc2ccc3ccc4ccc5cccc6c(c1)c2c3c4c56 | 1.02
Clc1ccc(Sc2cc(Cl)c(Cl)cc2Cl)cc1 | 0.937
Cc1cc(C2CC2)nc(Nc2ccc(O)cc2)n1 | 1.01
Cc1ccc(Cl)cc1 | 1
CC(C)(C)[C@@H](O)[C@@H](Cc1ccc(Cl)cc1)n1cncn1 (mixture of isomers) | 0.963
O=C(O)c1ccc(Cl)cc1Cl | 0.997
CC(C)(C)C(=O)C(Oc1ccc(Cl)cc1)n1ccnc1 (stereo not drawn) | 0.9
CN(C)C(=O)c1cccnc1S(N)(=O)=O | 1.03
CCOc1ccc2c(c1)C(C)=CC(C)(C)N2 | 1.04
C[C@@]1(c2ccccc2)NC(=O)N(Nc2ccccc2)C1=O | 0.958
COC1CCC2(CC1)NC(=O)C(c1cc(C)ccc1C)=C2O (stereo not drawn) | 0.986
COC(=O)C(Cl)Cc1ccc(Cl)cc1 (stereo not drawn) | 0.965
O=C=NC1CCC(CC2CCC(N=C=O)CC2)CC1 (stereo not drawn) | 1.06
Oc1ccc2ccccc2c1N=Nc1ccccc1 | 1.13
CCCCCCCCCCCC[N+](C)(C)Cc1ccc(CC)cc1.[Cl-] | 0.0285 (active)
COC(=O)C(C)Oc1cc(Cl)c(Cl)cc1Cl (stereo not drawn) | 1.01
CO/N=C(/C(=O)O)c1ccccc1CO/N=C(\C)c1cccc(C(F)(F)F)c1 | 1.01
FC(F)(F)c1cccc(C(c2ccccc2)(c2ccccc2)n2cncn2)c1 | 0.911
CSC(=O)c1cccc2nnsc12 | 0.953

SMILES | growth AUC
CCc1cc(C(=O)O)cc(CC)c1C1C(=O)N2CCOCCN2C1=O | 0.952
CCCN(CCC)C(=O)SCC | 0.948
CON=C(Cc1cccnc1)c1ccc(Cl)cc1Cl | 1.05
COc1nc(N)nc(C(F)(F)F)n1 | 1.05
CCOC(=O)[C@@H](C)Oc1ccc(Oc2nc3ccc(Cl)cc3o2)cc1 | 0.975
CC(=O)CC(c1ccccc1)c1c(O)c2ccccc2oc1=O (stereo not drawn) | 0.952
O=C1NCCN1 | 1.24
CCCCCCCC/C=C\CCCCCCCC(N)=O | 0.933
c1ccc2c(c1)ccc1ccccc12 | 0.993
COC(=O)c1csc(C)c1S(=O)(=O)NC(=O)n1nc(OC)n(C)c1=O | 0.974
CP(=O)(O)CCC(=O)O | 1.03
CC(C)NS(=O)(=O)NC(=O)c1cc(NC(N)=O)c(F)cc1Cl | 0.981
CC(C)N(C(=O)C(=O)O)c1ccc(F)cc1 | 0.998
Cc1ccc2c(c1)[C@H](Nc1nc(N)nc(C(C)F)n1)[C@@H](C)C2 (stereo partly drawn) | 0.948
CNC(=O)/C(=N/OC)c1ccccc1COc1cc(C)ccc1C | 1.02
CCc1ccc(C(c2ccc(CC)cc2)C(Cl)Cl)cc1 | 1
CCCCN(C)C(=O)Nc1ccc(Cl)c(Cl)c1 | 0.956
CCCNCCOc1c(Cl)cc(Cl)cc1Cl | 0.946
COC(=O)CCCOc1ccc(Cl)cc1Cl | 0.887

System: Streptococcus salivarius
Test: as above
Conditions: 20 µM; 24 h
Outline: as §1

SMILES | growth AUC
c1ccc(Nc2ccccc2)cc1 | 1.02
c1cc2ccc3ccc4ccc5cccc6c(c1)c2c3c4c56 | 1.02
Clc1ccc(Sc2cc(Cl)c(Cl)cc2Cl)cc1 | 0.933
Cc1cc(C2CC2)nc(Nc2ccc(O)cc2)n1 | 1.01
Cc1ccc(Cl)cc1 | 1.02
CC(C)(C)[C@@H](O)[C@@H](Cc1ccc(Cl)cc1)n1cncn1 (mixture of isomers) | 0.95
O=C(O)c1ccc(Cl)cc1Cl | 1
CC(C)(C)C(=O)C(Oc1ccc(Cl)cc1)n1ccnc1 (stereo not drawn) | 0.963
CN(C)C(=O)c1cccnc1S(N)(=O)=O | 0.978
CCOc1ccc2c(c1)C(C)=CC(C)(C)N2 | 1.06
C[C@@]1(c2ccccc2)NC(=O)N(Nc2ccccc2)C1=O | 1.02
COC1CCC2(CC1)NC(=O)C(c1cc(C)ccc1C)=C2O (stereo not drawn) | 1.03
COC(=O)C(Cl)Cc1ccc(Cl)cc1 (stereo not drawn) | 0.93
O=C=NC1CCC(CC2CCC(N=C=O)CC2)CC1 (stereo not drawn) | 1.01
Oc1ccc2ccccc2c1N=Nc1ccccc1 | 0.914
CCCCCCCCCCCC[N+](C)(C)Cc1ccc(CC)cc1.[Cl-] | 1.03
COC(=O)C(C)Oc1cc(Cl)c(Cl)cc1Cl (stereo not drawn) | 1.02
CO/N=C(/C(=O)O)c1ccccc1CO/N=C(\C)c1cccc(C(F)(F)F)c1 | 0.915
FC(F)(F)c1cccc(C(c2ccccc2)(c2ccccc2)n2cncn2)c1 | 0.94
CSC(=O)c1cccc2nnsc12 | 0.968

SMILES | growth AUC
CCc1cc(C(=O)O)cc(CC)c1C1C(=O)N2CCOCCN2C1=O | 1
CCCN(CCC)C(=O)SCC | 1
CON=C(Cc1cccnc1)c1ccc(Cl)cc1Cl | 0.997
COc1nc(N)nc(C(F)(F)F)n1 | 1
CCOC(=O)[C@@H](C)Oc1ccc(Oc2nc3ccc(Cl)cc3o2)cc1 | 1.05
CC(=O)CC(c1ccccc1)c1c(O)c2ccccc2oc1=O (stereo not drawn) | 1
O=C1NCCN1 | 1.02
CCCCCCCC/C=C\CCCCCCCC(N)=O | 0.952
c1ccc2c(c1)ccc1ccccc12 | 0.997
COC(=O)c1csc(C)c1S(=O)(=O)NC(=O)n1nc(OC)n(C)c1=O | 0.931
CP(=O)(O)CCC(=O)O | 0.987
CC(C)NS(=O)(=O)NC(=O)c1cc(NC(N)=O)c(F)cc1Cl | 0.887
CC(C)N(C(=O)C(=O)O)c1ccc(F)cc1 | 1.05
Cc1ccc2c(c1)[C@H](Nc1nc(N)nc(C(C)F)n1)[C@@H](C)C2 (stereo partly drawn) | 1.01
CNC(=O)/C(=N/OC)c1ccccc1COc1cc(C)ccc1C | 1.06
CCc1ccc(C(c2ccc(CC)cc2)C(Cl)Cl)cc1 | 0.963
CCCCN(C)C(=O)Nc1ccc(Cl)c(Cl)c1 | 0.971
CCCNCCOc1c(Cl)cc(Cl)cc1Cl | 0.964
COC(=O)CCCOc1ccc(Cl)cc1Cl | 0.931

Reference: the supplement of paper PMC12669032
